# From PubChem BioAssay AID1030 (National Center for Advancing Translational Sciences (NCATS), 2008)
# Hit rate of the full screen: of about 220,000 compounds, about 16,000 (7.3%) were called active. Not shown: some 25% with an inconclusive outcome. Calls follow the shape of the dose curve; as a rule, active = well fitted inhibition curve with a large enough effect (not every such curve was filed as active); inconclusive = small, poorly fitted or top-dose-only effect, or another doubt; inactive = no such curve, though single readings can be large or run the other way. What follows is part of a selection rich in actives, with near analogues and random picks from the rest. Entries that show only a call come without a potency.
# Molecular target: Aldehyde dehydrogenase 1A1 (Homo sapiens) (UniProt P00352)
# Assay: qHTS Assay for Inhibitors of Aldehyde Dehydrogenase 1 (ALDH1A1)
# Conditions: Purified ALDH1A1, NADH fluorescence, propionaldehyde substrate; series mostly up to 75.3 µM
# Potency is read from the fitted curve at half-maximal effect.
# Sequence of Aldehyde dehydrogenase 1A1 (Homo sapiens) (P00352 whole entry, looked up): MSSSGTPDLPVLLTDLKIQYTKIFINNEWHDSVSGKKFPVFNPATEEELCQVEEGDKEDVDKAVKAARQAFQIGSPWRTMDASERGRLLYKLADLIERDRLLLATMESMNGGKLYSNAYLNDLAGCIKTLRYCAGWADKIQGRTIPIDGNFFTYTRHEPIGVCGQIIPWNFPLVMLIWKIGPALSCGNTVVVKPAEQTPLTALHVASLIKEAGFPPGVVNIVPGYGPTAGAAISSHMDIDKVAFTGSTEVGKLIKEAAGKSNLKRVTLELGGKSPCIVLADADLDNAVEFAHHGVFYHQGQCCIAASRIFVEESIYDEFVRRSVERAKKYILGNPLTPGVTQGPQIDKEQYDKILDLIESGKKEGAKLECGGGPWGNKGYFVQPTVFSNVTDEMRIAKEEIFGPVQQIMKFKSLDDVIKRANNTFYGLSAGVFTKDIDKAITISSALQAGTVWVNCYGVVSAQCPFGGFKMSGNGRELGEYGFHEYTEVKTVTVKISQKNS
SMILES,Potency,"activity, negative = inhibition"
COCCCNCC(=O)Nc1sc(C)c(C)c1C(=O)OC,11.2 µM (active),–
O=C(NCCOCc1ccc(Cl)cc1)c1ncn[nH]1,inactive,–
COCCNc1nc2nonc2nc1N(C)Cc1ccc(C)cc1,inactive,–
CCOC(=O)Cn1nnnc1C,inactive,–
COC(=O)CCCC1=CC2=CC(=O)C(C)(OC(=O)c3cccs3)C(=O)C2=CN1c1cccc(C#N)c1 (stereo unspecified),–,1.29% [at 13.5 µM] (inactive)
CCn1c(CNC(=O)c2ccc(OC)c(OC)c2)nnc1SCC(=O)Nc1ccccc1,inactive,–
Fc1ccc(OCc2nn3c(Cn4nnc5ccccc54)nnc3s2)cc1,22.4 µM (active),–
Cc1cccc(C(=O)Nc2ccccc2C(=O)NCc2cccnc2)c1,inactive,–
CC(=O)c1c(C)[nH]c(C(=O)NCc2ccc(C)cc2)c1C,inactive,–
COc1ccc(/C=C2\SC(=N)N(c3ccc(F)cc3)C2=O)cc1,inactive,–
Cn1c2c(c(=O)n(C)c1=O)[C@@H]1c3c(ccc4ccccc34)OC[C@@H]1CO2,inactive,–
COc1ccc(N2CCN(Cc3nnc(-c4ccccc4)o3)CC2)cc1,inactive,–
O=C(Nc1cccc([N+](=O)[O-])c1)Nc1ccc(Cl)cn1,inactive,–
COc1ccc(CN(Cc2ccc(OC)cc2)C(=O)c2cccs2)cc1,8.91 µM (active),–
CC(=O)c1cnc(-c2ccccc2)s1,inactive,–
COc1ccc(C(=O)OCC(=O)NCC2CCCCC2)cc1S(=O)(=O)N1CCCc2ccccc21,20 µM (active),–
CN(C)C(=O)N1CCNCC1,inactive,–
O=C(CCNC(=O)c1ccc([N+](=O)[O-])cc1)Nc1ccccc1N1CCOCC1,inactive,–
O=c1c(Cl)c(NC2CC2)cnn1-c1ccccc1,inactive,–
COc1cccc(CC2(CO)CCN(Cc3cnc(-c4cccc(C)c4)nc3)CC2)c1,inactive,–
O=C(NCCOc1ccccc1F)Nc1ccc(Br)cc1,inactive,–
Cn1nc(C(C)(C)C)c(NC(=O)c2sccc2Cl)c1C(C)(C)C,inactive,–

SMILES,Potency,"activity, negative = inhibition"
CCOCCCNC(=O)C(NC(=O)Cc1c[nH]c2ccccc12)c1ccc(OC)cc1 (stereo unspecified),inactive,–
Cc1ccc(NC(=S)N(CCN2CCCCC2)Cc2ccco2)cc1C,inactive,–
O=C(CN1C(=O)/C(=C\c2ccccc2F)SC1=S)Nc1nc2ccccc2s1,inactive,–
O=C(Nc1ccon1)c1sc2ccccc2c1Cl,inactive,–
CCOC(=O)C1CCCN(C(=O)CN(c2ccc(OC)cc2)S(=O)(=O)c2c(C)noc2C)C1 (stereo unspecified),inactive,–
O=c1c(Cl)c(NCc2ccc(F)cc2Cl)cnn1C12CC3CC(CC(C3)C1)C2,15.8 µM (active),–
COc1ccc(N2C(=O)CC(Sc3n[nH]c(-c4ccc(C)cc4)n3)C2=O)cc1 (stereo unspecified),0.794 µM (active),–
COc1ccc(OCc2cn3c(C)cc(C)nc3n2)cc1,inactive,–
O=C(CO/N=C/c1ccccc1OC(F)F)NC1CCCC1,inactive,–
O=C(c1cccc(S(=O)(=O)N2CCCC2)c1)N(Cc1ccco1)C1CCS(=O)(=O)C1 (stereo unspecified),inactive,–
COC(=O)C1(C(C)=O)CC2=CC[C@H]3C(=O)N(c4ccccc4)C(=O)[C@H]3[C@@H]2Cc2ccccc2[C@@H]1C[N+](=O)[O-] (stereo partly specified),inactive,–
COc1ccc(C(=O)NC2CCN(C(=S)Nc3ccccc3)CC2)cc1,inactive,–
O=C(NCCc1c[nH]c2ccccc12)c1cc2ccccc2oc1=O,inactive,–
Cc1ccc(OCCCn2c(=O)oc3ccccc32)cc1,inactive,–
Cc1cc(C)nc(Nc2ncn[nH]2)n1,inactive,–
CCN(CC)S(=O)(=O)c1ccc(OC(C)C)c(N)c1,inactive,–
NC(CSC12CC3CC(CC(C3)C1)C2)C(=O)O (stereo unspecified),12.6 µM (active),–
CCOc1ccc(S(=O)(=O)NCC2CCCO2)cc1 (stereo unspecified),inactive,–
COc1ccc(CCNC(=O)c2cc(-c3ccc4c(c3)OCO4)on2)cc1OC,inactive,–
Cc1cccc(NC(=O)c2sc3nc4c(c(-c5ccco5)c3c2N)CCC4)c1,12.6 µM (active),–
O=C(CCS(=O)(=O)Cc1ccccc1)Nc1ccc2c(c1)OCCO2,inactive,–
CCn1c2ccccc2c2cc(NC(=S)N3CCOCC3)ccc21,inactive,–

SMILES,Potency,"activity, negative = inhibition"
CN(C)S(=O)(=O)c1ccc2oc(SCC(=O)Nc3ccccc3F)nc2c1,inactive,–
COC(=O)c1ccc(/C=N/N2C(C)CCCC2C)cc1 (stereo unspecified),inactive,–
Cc1c(Cl)cccc1NC(=O)Nc1ccc(C(=O)N2CCCC2)cc1,20 µM (active),–
CCOC(=O)C1=C(NC(=S)NC(=O)c2ccccc2)c2ccccc2CC1(C)C,20 µM (active),–
NC(=O)c1ccc(NC(=O)COC(=O)C(Cc2ccccc2)NC(=O)c2ccccc2)cc1 (stereo unspecified),0.891 µM (active),–
COC(C)C(C(=O)OCC1=CCN2CC[C@H](O)[C@@H]12)C(C)C (stereo partly specified),inactive,–
CCOc1ccc(-n2cnc3c(=O)[nH]c(N)nc32)cc1,inactive,–
CC(C)(C)NC(=O)NC(=O)COC(=O)Cc1c(F)cccc1Cl,inactive,–
Cc1ccc(S(=O)(=O)N2CCOCC2)cc1C(=O)OC1CCCCC1=O (stereo unspecified),inactive,–
C=CCn1cc(C(=O)NCc2ccc(Cl)cc2)c(=O)c2cc(S(=O)(=O)N(CC)CC)ccc21,inactive,–
CS(=O)(=O)c1ccc2nc(NC(=O)C3CCCCC3)sc2c1,inactive,–
Cc1ccccc1C(=O)NNC(=O)CN1C(=O)c2ccccc2C1=O,inactive,–
Cc1ccnc(N)c1,inactive,–
OC(CN=c1sc2ccccc2n1CC(O)COc1ccccc1)COc1ccccc1 (stereo unspecified),2.82 µM (active),–
OC[C@H]1O[C@@H](n2cnc3c(N[C@H]4CC5CCC4C5)ncnc32)[C@H](O)[C@@H]1O (stereo partly specified),inactive,–
Cc1c(NC(=S)NCc2ccc(F)cc2)cccc1[N+](=O)[O-],31.6 µM (active),–
O=C(N/N=C/c1ccccn1)c1ccc(S(=O)(=O)N2CCCCCC2)cc1,inactive,–
Cc1ccc(Oc2ccc3c(c2)C(=O)N(c2cccc4cccnc24)C3=O)cc1,11.2 µM (active),–
COc1ccc(OC)c(-n2nnnc2SCC(=O)Nc2cc(C)ccc2OC)c1,inactive,–
CCCCC/C=C\C/C=C\C/C=C\CCCCCCC(N)=O,inactive,–
CC(C)Oc1ccc(CC(=O)NNC(=S)Nc2ccc(Br)cc2)cc1,10 µM (active),–
CCOC(=O)N1CCC(=NNC(N)=O)CC1,inactive,–

SMILES,Potency,"activity, negative = inhibition"
CC(C)(C)C(=O)CCN1C(=O)C2(OCCO2)c2ccccc21,inactive,–
Cc1ccc(C(=O)NC(=S)NCCN2CCOCC2)cc1,inactive,–
CC(=C/c1ccccc1)/C=N/NC(=O)c1cc(C)oc1C,inactive,–
CC/C(O)=C1\C(=O)CC(C)(C)CC1=NCCc1nc2ccccc2[nH]1,inactive,–
O=C(CSc1nc2[nH]ncc2c(=O)n1-c1ccccc1)N1CCCc2ccccc21,inactive,–
CCOc1ccc(CN(Cc2ccco2)C(c2cccs2)c2nnnn2C(C)(C)C)cc1 (stereo unspecified),inactive,–
CCOC(=O)/C=C/C(=O)OCC(=O)NC(c1ccccc1)c1ccccc1,inactive,–
Cc1cc(O)ccc1NC1=CC(=O)CC(C)(C)C1,inactive,–
Cn1c(=O)c2c(nc(SCCNS(=O)(=O)c3ccccc3)n2C)n(C)c1=O,inactive,–
COC(=O)C1=C(C)NC(=O)NC1/C=C/c1ccccc1 (stereo unspecified),inactive,–
Cc1ccc(CNC(=O)CC2Sc3ccccc3NC2=O)cc1 (stereo unspecified),inactive,–
COc1ccc(C(=O)NC(=S)Nc2ccc(N3CCCC3)cc2)cc1OC,3.55 µM (active),–
COCCNC(=O)c1ccccc1NS(=O)(=O)c1ccc(C)c([N+](=O)[O-])c1,inactive,–
Clc1ccc(-c2csc(-c3ccncc3)n2)cc1,inactive,–
COCCn1c(CN(Cc2ccccc2)Cc2ccccc2)nc2c1c(=O)n(C)c(=O)n2C,inactive,–
CCOC(=O)N1CCN(C(=O)CSc2ccc(Cl)cc2)CC1,inactive,–
COc1ccc(N2C(=O)/C(=C\c3ccco3)N=C2SCC(N)=O)cc1Cl,inactive,–
CCOC(=O)N1CCN(C(=O)c2cn(C)c3ccc(S(=O)(=O)N4CCCC4)cc3c2=O)CC1,inactive,–
Cc1cccc(Oc2c([N+](=O)[O-])c(=O)n(C)c3ccccc23)c1,3.16 µM (active),–
S=C(c1ccc(-c2ccccc2)o1)N1CCCCC1,3.55 µM (active),–
Cc1sc2nc(CC(N)=O)[nH]c(=O)c2c1-c1ccccc1,7.08 µM (active),–
O=C(NCC1CCCO1)C1CCN(C2CCN(C(=O)C3CCCCC3)CC2)CC1 (stereo unspecified),inactive,–

SMILES,Potency,"activity, negative = inhibition"
O=C(CC1SCCNC1=O)Nc1ccc(Cl)cc1 (stereo unspecified),inactive,–
COCC1CCCN(Cc2cn[nH]c2-c2cc3ccccc3o2)C1 (stereo unspecified),inactive,–
Cc1ccccc1CC1(CO)CCCN(Cc2ccc3c(c2)OCCO3)C1 (stereo unspecified),inactive,–
CCOC(=O)C1(Cc2cccc(OC)c2)CCCN(S(=O)(=O)c2cccnc2)C1 (stereo unspecified),inactive,–
CCCCC(CC)CNC(=O)CCCCn1c(=O)[nH]c2ccsc2c1=O (stereo unspecified),inactive,–
O=C(C1=C[C@H](c2coc3ccccc3c2=O)C[C@H](OCc2ccc(CO)cc2)O1)N1CCN(Cc2ccccc2)CC1,inactive,–
CCCOC1CCCN(Cc2cn(C)nc2-c2ccccc2F)C1 (stereo unspecified),inactive,–
Cc1nc(Cl)c2oc3ccccc3c2n1,inactive,–
Cc1cc(C(=O)NNC(=O)c2cccc(S(=O)(=O)N3CCOCC3)c2)c2ccccc2n1,inactive,–
O=C(COc1cccc(F)c1)Oc1ccc(C(=O)c2ccccc2)cc1,28.2 µM (active),–
CC1Cc2ccccc2N1C1=CC(=O)CC(C)(C)C1 (stereo unspecified),inactive,–
COCCCNC(=O)/C=C/c1ccc(OCc2c(F)cccc2Cl)cc1,inactive,–
CONc1nc2nonc2nc1NOC,inactive,–
CCO[C@H]1OC(C(=O)O)=C[C@@H](C2CCCCC2)[C@@H]1CCCO,inactive,–
COC(=O)c1ccc(-c2noc(CN(Cc3ccccn3)CC3CCCO3)n2)cc1 (stereo unspecified),inactive,–
CC1CCCN(C(=O)c2ccc3c(c2)C(=O)N(CCC2=CCCCC2)C3=O)C1 (stereo unspecified),0.501 µM (active),–
CCOC(=O)CSc1nc(C)cc2c1C(=O)OC2,inactive,–
Cc1cc(/C=N/NC(N)=O)c(C)n1C1CCCCC1,inactive,–
